PubChem BioAssay
Active and inactive are the calls of the source.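 How the source made its calls: active means inhibition at or above 50% at 10 µM; inactive means inhibition below 50%.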

assay: blockers of RIG-like receptor reporter activation – cell-based, Sendai virus stimulus, luciferase, 10K MLSCN set, TLR/RLR signaling modifier project, primary screen (AID 602276); settings: HEK293 RL24 IRF3 luciferase reporter, at 10 µM, stronger effect = higher value;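 further: firefly luciferase from ISG56 promoter only with Renilla not read in this screen; 0% = Sendai virus plus DMSO and 100% = medium plus DMSO without virus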

inhibition, inactive:
CCOC(=O)Nc1ccc2c(c1)N(C(=O)CCN1CCOCC1)c1ccccc1S2 6.28%
Cc1cc(=O)c2n(Cc3ccccc3Cl)nc[n+]2[nH]1 5.55%
CC12CN3CCN(CC(C3)C1(O)CN1CCCCC1)C2 (configuration not stated) 10.7%
Cc1cc(C)n(C(C)n2nc(C)cc2C)n1 11.8%
COC(=O)CSc1nnc(CSc2nc(C)cc(C)n2)n1Cc1ccco1 1.21%
Cc1cc(NC(=O)CSc2nc(C3CCCCC3)nc3ccccc23)no1 12.9%
Cc1cccc(C)c1NC(=O)COC(=O)c1nonc1N 4.72%
CCn1c(=N)n(CC(=O)c2ccco2)c2ccccc21 4.56%
C=C(C)Cn1c(CCCNC(=O)C(C)(C)C)nc2ccccc21 6.04%
Cc1cn(C2CC3OCC3O2)c(=O)[nH]c1=O (configuration not stated) -0.457%
CC(=O)Nc1ccc(Cc2ccncc2)cc1 6.14%
O=C(Nc1ccon1)c1cccc(S(=O)(=O)N2CCCC2)c1 13.5%
CCOC(=O)c1sc(NC(=O)CSc2ncn(-c3ccccc3)n2)nc1C 13.7%
O=C(Nc1ccccc1)N(CCCN1CCOCC1)Cc1cc2cc3c(cc2[nH]c1=O)OCCO3 -3.35%
COCC(=O)n1nc(NCc2ccc(OC)cc2)nc1NCc1ccc(OC)cc1 10.6%
Cc1ccc(S(=O)(=O)N2CCN(C(=O)N3CCOCC3)C2c2ccc(N(C)C)cc2)cc1 (configuration not stated) 12.8%
COc1cccc2c(=O)cc(C)n(CC(=O)Nc3ccc(C)c(C)c3)c12 0.857%
